Where “and” joins values, the source holds several entries; their conditions need not be identical. Equal entries are not always repeated. Inconclusive results are not listed. Entries that show only a call come without a potency. Some compounds were tested as several samples or in several runs, with calls that do not always agree. Calls of active or inactive are those of the source. Unless noted, the call rests on the fitted dose curve; in most records, active means well fitted curve in the direction sought with a large enough effect in the repeat runs; inconclusive means weak or mixed curves; inactive means no such curve, though single readings can be large; an effect the other way counts as inactive or inconclusive.
Experiments:
[1] = qHTS assay to identify small molecule agonists of the TGF-beta/Smad signaling pathway - cell viability counter screen (AID 1346829); further: nearly all actives have a fitted effect of over 45% in size; further: potency means the concentration at half of the fitted maximal effect; on activity change, negative = cytotoxicity: top concentration of the series differs between compounds
Summary of the method: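 Same-well cytotoxicity: CellTiter-Glo added after the 2 hr room-temperature beta-lactamase substrate step, luminescence measured 30 min later; cells had 5 hr of compound at 37 C.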

[2] = qHTS assay to identify small molecule agonists of the TGF-beta/Smad signaling pathway (AID 1346859; active means well fitted activation curve with a large enough effect in the signal ratio in the repeat runs, not every such curve was filed as active; the % refers to the signal ratio; further: series mostly up to about 77 µM)
Summary of the method: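 Beta-lactamase reporter activity downstream of Smad binding elements was measured in stably transfected HEK 293T cells; compounds were incubated for 5 hr, substrate for 2 hr at room temperature.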

[3] = Human pregnane X receptor (PXR) small molecule agonists, qHTS cell viability counter screen (AID 1346977); further: nearly all actives have a fitted effect of over 50% in size; further: potency means the concentration at half of the fitted maximal effect
Summary of the method: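 After a 5hr pre-incubation, PXR-Luc HepG2 cells received compounds plus positive control in DMSO and were kept 24hr at 37C. Cell viability was quantified by fluorescence from CellTiter-Fluor added for the final hour.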

[4] = Caspase-3/7 induction in HepG2 cells by small molecules, qHTS assay (AID 1346978); further: nearly all actives have a fitted effect of over 15% in size; further: potency means the concentration at half of the fitted maximal effect
Summary of the method: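 Wild-type HepG2 cells (2,000/well) were settled 5 h at 37 C, 5% CO2, then exposed to compounds in DMSO for 17 h. Caspase-3/7 activity was read by luminescence 30 min after adding Caspase-Glo 3/7 reagent at room temperature.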

[5] = Caspase-3/7 induction in CHO-K1 cells by small molecules, qHTS cell viability counter screen (AID 1346979); further: nearly all actives have a fitted effect of over 35% in size; further: potency means the concentration at half of the fitted maximal effect
Summary of the method: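 Multiplexed with Caspase-Glo 3/7 in CHO-K1 cells, this counter screen added CellTiter-Fluor after 16hr of compound exposure and recorded fluorescence 1hr later.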

[6] = Caspase-3/7 induction in CHO-K1 cells by small molecules, qHTS assay (AID 1346980); further: nearly all actives have a fitted effect of over 15% in size
Summary of the method: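 Wild-type cells were seeded at 1,500 per well and settled 5 hr at 37 C, 5% CO2, then exposed to DMSO-dissolved compounds for 17 hr. Caspase-Glo 3/7 reagent was added, and luminescence was read after 30min at room temperature.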

[7] = Caspase-3/7 induction in HepG2 cells by small molecules, qHTS cell viability counter screen (AID 1346981); further: nearly all actives have a fitted effect of over 30% in size; further: potency means the concentration at half of the fitted maximal effect; on activity change, negative = cytotoxicity: series mostly up to about 92 µM
Summary of the method: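 Cell viability is measured as a cytotoxicity counter screen alongside the Caspase-Glo 3/7 readout in identical wells. Wild-type HepG2 cells are treated with test compounds for 16 hr at 37 C before CellTiter-Fluor addition and a 1-hr incubation.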

[8] = biological target: Nuclear receptor subfamily 1 group I member 2 (Homo sapiens) (UniProt O75469); assay: Human pregnane X receptor (PXR) small molecule agonists, qHTS assay (AID 1346982); further: nearly all actives have a fitted effect of over 35% in size; further: potency means the concentration at half of the fitted maximal effect
Nuclear receptor subfamily 1 group I member 2 (Homo sapiens), sequence (O75469 whole entry, looked up): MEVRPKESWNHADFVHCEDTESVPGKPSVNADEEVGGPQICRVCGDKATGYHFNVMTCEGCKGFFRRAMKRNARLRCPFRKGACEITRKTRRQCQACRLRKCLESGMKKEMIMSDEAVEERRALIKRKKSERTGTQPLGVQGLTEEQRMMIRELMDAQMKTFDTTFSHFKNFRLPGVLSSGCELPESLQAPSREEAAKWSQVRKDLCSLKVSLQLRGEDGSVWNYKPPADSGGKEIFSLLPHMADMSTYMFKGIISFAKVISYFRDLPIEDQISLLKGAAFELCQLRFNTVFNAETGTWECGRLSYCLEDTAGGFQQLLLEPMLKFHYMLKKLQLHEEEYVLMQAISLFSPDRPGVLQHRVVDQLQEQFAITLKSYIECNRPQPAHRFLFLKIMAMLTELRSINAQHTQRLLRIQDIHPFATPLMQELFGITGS
Summary of the method: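 Cells: HepG2 stably carrying PXR-Luc. Medium held 5% charcoal-stripped FBS. Compounds in DMSO added after 5 hr plating, incubated 24 hr, then luminescence quantified with ONE-Glo.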

[9] = biological target: Thyrotropin-releasing hormone receptor (Homo sapiens) (UniProt P34981); assay: qHTS assay to identify small molecule antagonists of the thyrotropin-releasing hormone receptor (TRHR) signaling pathway (AID 1346877; active means well fitted inhibition curve with a large enough effect in the repeat runs, not every such curve was filed as active; further: series mostly up to about 51 µM)
Thyrotropin-releasing hormone receptor (Homo sapiens), sequence (P34981 whole entry, looked up): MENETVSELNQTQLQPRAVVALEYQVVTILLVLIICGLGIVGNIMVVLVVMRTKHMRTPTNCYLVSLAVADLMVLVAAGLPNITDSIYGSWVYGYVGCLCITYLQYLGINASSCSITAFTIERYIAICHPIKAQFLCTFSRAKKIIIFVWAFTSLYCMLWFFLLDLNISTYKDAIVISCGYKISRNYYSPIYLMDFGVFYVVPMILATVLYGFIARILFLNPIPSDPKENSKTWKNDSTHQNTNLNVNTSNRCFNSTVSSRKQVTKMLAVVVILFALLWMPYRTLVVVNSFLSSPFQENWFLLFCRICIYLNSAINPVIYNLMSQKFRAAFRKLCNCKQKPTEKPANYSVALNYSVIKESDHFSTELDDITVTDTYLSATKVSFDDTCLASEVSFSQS
Summary of the method: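 Antagonism is measured as suppression of the calcium response to 1 nM TRH in TRHR-HEK293 cells that have been dye-loaded for 2 h at 37 °C after overnight plating. Each compound is tested at 15 concentrations in triplicate.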

[10] = biological target: Thyrotropin-releasing hormone receptor (Homo sapiens) (UniProt P34981); assay: qHTS assay to identify small molecule agonists of the thyrotropin-releasing hormone receptor (TRHR) signaling pathway (AID 1346891; calls by dose curve;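 further: HEK293 cells expressing TRHR with calcium dye readout; series mostly up to about 58 µM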)
Summary of the method: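 Overnight-plated (18 h, 37 °C, 5% CO2) TRHR-Hek293 cells; 2 h calcium dye at 37 °C; compound in DMSO; 3-min kinetic fluorescence read.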

SMILES	Potency [1]	outcome [2]	Potency [3]	Potency [4]	Potency [5]	outcome [6]	Potency [7]	Potency [8]	Potency [9]	outcome [10]	activity change, negative = cytotoxicity [3]	activity change, negative = cytotoxicity [5]
CC(O)COCC(C)O (stereo not drawn)	inactive	inactive	inactive	inactive	inactive	inactive	inactive	inactive				
CC(=O)CC(=O)Nc1ccccc1	inactive	inactive	inactive	inactive	inactive	inactive	inactive	inactive				
COc1ccc(Cl)cc1C(=O)NCCc1ccc(S(=O)(=O)NC(=O)NC2CCCCC2)cc1	inactive		inactive	inactive	inactive	inactive	inactive		inactive	inactive		
O=c1[nH]nnc2ccccc12	inactive	inactive	inactive	inactive	inactive	inactive	inactive	inactive				
O=C(O)CCCC[C@@H]1SC[C@@H]2NC(=O)N[C@@H]21	inactive	inactive	inactive	inactive	inactive	inactive	inactive	inactive				
O=P(OC(CCl)CCl)(OC(CCl)CCl)OC(CCl)CCl	inactive	inactive	39.8 µM (active) and inactive	inactive	30.5 µM (active)	inactive	30.5 µM (active)	34.2 µM (active) and 6.11 µM (active)				
C[C@H]1C[C@H]2[C@@H]3CCC4=CC(=O)C=C[C@]4(C)[C@@]3(F)[C@@H](O)C[C@]2(C)[C@@]1(O)C(=O)CO	inactive	inactive	inactive	inactive	inactive	inactive	inactive					
CN(C)CCOCCN(C)C	inactive	inactive	inactive	inactive	inactive	inactive	inactive	inactive				
O=C(O)c1cc(=O)c2c(OCC(O)COc3cccc4oc(C(=O)O)cc(=O)c34)cccc2o1	inactive	inactive	inactive	inactive	inactive	inactive	inactive	inactive				
CC1=C(C)S(=O)(=O)CCS1(=O)=O	inactive	inactive		inactive		inactive		inactive	inactive	inactive		
Cc1cnc(C(=O)NCCc2ccc(S(=O)(=O)NC(=O)NC3CCCCC3)cc2)cn1	inactive	inactive	inactive	inactive	inactive	inactive	inactive	inactive				
Cc1cccc(O)c1	inactive	inactive	inactive	inactive	inactive	inactive	inactive	inactive				
CC(C)c1ccc(S(=O)(=O)O)cc1	inactive	inactive	inactive	inactive	inactive	inactive	inactive	inactive				
CCCCC(CC)CO (stereo not drawn)	inactive	inactive	inactive	inactive	inactive	inactive	inactive	inactive				
CCCCCCCCCCCCCCCO	24.8 µM (active) and inactive	inactive	inactive	inactive	24.5 µM (active) and inactive	inactive	inactive	inactive				
CCCSc1ccc2nc(NC(=O)OC)[nH]c2c1	inactive	inactive	inactive	0.969 µM (active)		inactive	inactive		inactive	inactive		
O=C(CC(C(=O)OC1CCCCC1)S(=O)(=O)O)OC1CCCCC1 (stereo not drawn)	inactive	inactive	inactive	inactive	inactive	inactive	inactive	26.9 µM (active)				
O=C(O)[C@H](O)[C@@H](O)[C@H](O)[C@H](O)CO	inactive	inactive	inactive	inactive	inactive	inactive	inactive	inactive				
C=C(C)C(=O)Nc1ccc(Cl)c(Cl)c1	inactive	inactive	inactive	inactive		inactive	inactive	61.8 µM (active) and 54.3 µM (active)	inactive	inactive		
CCCCCCCCCC	inactive	inactive	inactive	inactive	inactive	inactive	inactive	inactive				
CCc1ccc(CCOc2ccc(CC3SC(=O)NC3=O)cc2)nc1 (stereo not drawn)	inactive		inactive	inactive	inactive	inactive	inactive		inactive	inactive		
N[C@@H](Cc1cc(I)c(Oc2cc(I)c(O)c(I)c2)c(I)c1)C(=O)O	inactive	inactive	inactive	inactive	inactive	inactive	inactive					
NNc1nncc2ccccc12	inactive	inactive	48.6 µM (active)	inactive	43.3 µM (active)	inactive	inactive				6.87% [at 19 µM] (inactive)	-0.255% [at 19 µM] (inactive)
